HPGD inh – qHTS Assay for Inhibitors of HPGD (15-Hydroxyprostaglandin Dehydrogenase); 15-hydroxyprostaglandin dehydrogenase [NAD(+)] (Homo sapiens), P15428; purified HPGD, NADH fluorescence kinetic, PGE2 substrate; Potency, µM, hits mostly inhibitors; hit rate 4.3% among 150,000; AID 894, 2007; active = well fitted inhibition curve with a large enough effect, not every such curve was filed as active; inconclusive = small, poorly fitted or top-dose-only effect, or another doubt; inactive = no such curve, though single readings can be large or run the other way
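NADH formation kinetics: reaction with 30 uM PGE2 and 1 mM NAD+ (final), 20 nM enzyme, Tris-HCl pH 8 with Tween 20, after 15 min compound preincubation at room temperature. Fluorescence change, last versus first of five reads.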
HttQ103 aggreg – qHTS Multiplex Assay to Identify Dual Action Probes in a Cell Model of Huntington: Aggregate Formation (GFP) | PC12 HttQ103-GFP aggregates, Acumen cytometry, 40 h | Potency, µM (series often up to 46.1 µM), actives largely listed as inhibitors | hit rate 1.1% among 220,000 | AID 1688, 2009; also: nearly all actives have a fitted effect of over 60% in size
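Using laser scanning cytometry, GFP-positive aggregates were counted after lysis of PC12 cells induced with 100 nM tebufenozide to express HTT exon 1 Q103–GFP. Compounds were tested in titration.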
ALDH1A1 inh – qHTS Assay for Inhibitors of Aldehyde Dehydrogenase 1 (ALDH1A1); Purified ALDH1A1, NADH fluorescence, propionaldehyde substrate; Potency, µM (highest dose often 75.3 µM), most hits filed as inhibitors; hit rate 7.3% among 220,000; AID 1030, 2008; active = well fitted inhibition curve with a large enough effect, not every such curve was filed as active; inconclusive = small, poorly fitted or top-dose-only effect, or another doubt; inactive = no such curve, though single readings can be large or run the other way
CBFb RUNX1 block – qHTS Assay for Compounds Blocking the Interaction Between CBF-beta and RUNX1 for the Treatment of Acute Myeloid Leukemia; AlphaScreen CBFb-His/RUNX1-biotin binding, biochemical; Potency, µM (top dose mostly 59.8 µM), usual class: inhibitors; 230,000 tested, under 10 active; AID 1477, 2009
Target sequence (Q01196 whole entry, looked up): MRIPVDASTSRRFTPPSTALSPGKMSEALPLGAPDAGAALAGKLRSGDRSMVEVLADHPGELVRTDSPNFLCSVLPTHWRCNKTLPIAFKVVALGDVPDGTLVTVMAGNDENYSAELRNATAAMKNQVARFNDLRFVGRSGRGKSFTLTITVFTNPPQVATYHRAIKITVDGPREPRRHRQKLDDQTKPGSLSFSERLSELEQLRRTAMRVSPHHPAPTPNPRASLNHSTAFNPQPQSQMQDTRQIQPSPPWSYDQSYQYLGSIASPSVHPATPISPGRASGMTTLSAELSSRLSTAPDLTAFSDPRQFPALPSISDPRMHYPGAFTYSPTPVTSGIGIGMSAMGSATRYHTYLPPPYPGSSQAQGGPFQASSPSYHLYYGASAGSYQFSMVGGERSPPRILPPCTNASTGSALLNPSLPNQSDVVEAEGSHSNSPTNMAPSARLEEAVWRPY
Target sequence (Q13951 whole entry, looked up): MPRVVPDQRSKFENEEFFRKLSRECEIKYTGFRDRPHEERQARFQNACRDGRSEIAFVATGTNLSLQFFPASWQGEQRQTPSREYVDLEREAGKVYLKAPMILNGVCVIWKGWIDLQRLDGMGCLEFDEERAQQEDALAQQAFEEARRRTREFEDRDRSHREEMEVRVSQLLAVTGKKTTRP
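Proteins preincubated together for 20 min at RT before compound addition; 15 min later, nickel and streptavidin beads were added and left 90 min prior to AlphaScreen measurement.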
HTT ATP protect – qHTS Multiplex Assay to Identify Dual Action Probes in a Cell Model of Huntington: Cytoprotection (ATP); Potency, µM (titrated, usually from 56.4 µM), actives largely listed as activators; PC12 HTT-Q103 induced, cytoprotection, ATP luminescence, 40 h; hit rate 0.14% among 230,000; AID 1471, 2008; also: nearly all actives have a fitted effect of over 45% in size
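ATP quantification (ATPlite) reports survival of PC12 cells in which tebufenozide, 100 nM final, switches on Htt exon 1 with 103 glutamines linked to GFP; compounds are titrated.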
PNC assembly inh – High Content Assay for Compounds that inhibit the Assembly of the Perinucleolar Compartment; activity change (PNC), negative = inhibition, % at 10 µM; hit rate 3.1% among 140,000; PC3M PTB-GFP, PNC prevalence imaging, 16 h; hits give low values; AID 2417, 2010;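 active = readout at or below -70, meaning at least 70% loss of cells showing the perinucleolar compartment, a nuclear body marking cancer cells; inconclusive = readout between -30 and a set limit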
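Compounds are pinned in duplicate onto adhered PC3M cells stably expressing GFP-tagged PTB and incubated 16 h at 37 C. Cells are then fixed, nuclei stained with Hoechst, and PNC-positive cells counted.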
A number is an active result; i = inactive; ? = inconclusive; nt = not tested or not shown; ! = not confirmed by another sample; [ ] = dose if it differs, or a comment. Sampled rows, rich in hits. Any-hit rate of the full collection: about 11%. Unless noted, calls follow the shape of the dose curve; as a rule, active = well fitted curve in the direction sought with a large enough effect; inconclusive = small, poorly fitted or top-dose-only effect, or another doubt; inactive = no such curve, though single readings can be large; an effect the other way counts as inactive or inconclusive.

SMILES	HPGD inh	HttQ103 aggreg	ALDH1A1 inh	CBFb RUNX1 block	HTT ATP protect	PNC assembly inh
COc1cccc([C@H](O)Cn2cc(-c3cccc(CON=C(C)C)c3)nn2)c1	nt	nt	i[13.5 µM]	i[13.1 µM]	i[10 µM]	nt
Clc1ccccc1CSc1nnc(-c2ccncc2)o1	i	i	i	i	i	i
Cc1ccc(NC(=S)NCC(C)C)cc1	i	i	i	i	i[10 µM]	i
Cc1ccc(C)c(S(=O)(=O)N=Nc2c(O)[nH]c3ccccc23)c1	nt	?	10µM	i	i[10 µM]	nt
Cc1cccc(Nc2ncnc3ccccc23)c1	i	12.6µM	i	i	i[10 µM]	?
CC(=O)NCCNc1ncnc2ccc(-c3ccc(C(=O)N(C)C)cc3)cc12	?	nt	?	nt	i	nt
COc1ccc(-c2nnc(SCc3cc(C)ccc3C)n2N)cc1	?	i	22µM	i	i	i
c1ccc(CNC2=NCCCC2)cc1	nt	i	i	i	i	i
S=C(NCC1CCCO1)N1CCN(c2ccccc2)CC1 (centres undefined)	nt	i	i	i	i	nt
O=C(N/N=C/c1cn(Cc2ccccc2)c2ccccc12)c1cccnc1	i	i	14µM	i	i[10 µM]	i
Cc1ccc(NC(=O)COC(=O)C(NS(=O)(=O)c2ccc(Cl)cc2)C(C)O)c(Br)c1 (centres undefined)	i	i	3.55µM	i	i[10 µM]	?
CCn1c(SCC(=O)N/N=C/C=C/c2ccco2)nnc1-c1ccc(OC)cc1	32µM	i	i	i	i[10 µM]	?
Cc1ccc(C2=CC(c3ccc(N(C)C)cc3)n3nnnc3N2)cc1 (centres undefined)	i	10µM	?	i	i	i
Cc1c(/C(O)=C2\C(=O)C(=O)N(CCCN(C)C)C2c2ccccc2)cnn1-c1ccccc1 (centres undefined)	20µM	i	?	i	i	i
CCC(C(=O)NNC(=O)c1cnccn1)c1ccccc1 (centres undefined)	i	7.9µM	i	i	i[10 µM]	i
O=C(CSc1nnc(CNc2ccccc2)o1)c1ccc2c(c1)OCCO2	i	i	14.1µM	i	i	i
O=C(N/N=C/c1ccc(N2CCOCC2)s1)c1ccccc1Cl	nt	i	16µM	i	i	nt
O=C(OCCN1C(=O)c2cccc3c(N4CCOCC4)ccc(c23)C1=O)c1ccc(Cl)cc1Cl	i	i	i	?	i[10 µM]	-98
NC(=S)N/N=C/c1ccc(-c2ccc([N+](=O)[O-])cc2)o1	nt	i	0.891µM	?	i[10 µM]	nt
CC(C)CCN(C(=O)COc1ccc(C#N)cc1)c1c(N)n(Cc2ccccc2)c(=O)[nH]c1=O	nt	i[9.22 µM]	i	i	i	nt
Cc1ccc(NC(=O)c2ccc(OC(F)(F)F)cc2)cc1S(=O)(=O)N(C)C	i	i	i	i	i[1.9 µM]	?
O=C(O)/C=C/C=C/c1ccccc1	i	nt	i	nt	nt	nt
S=C1NCN(Cc2cccnc2)CN1c1cccc2ccccc12	nt	i[9.22 µM]	i	i	i[10 µM]	nt
C=CCN1C(c2ccc(Br)cc2)=CS/C1=C(/C#N)c1nnc(N2CCOCC2)n1-c1ccccc1	i	?	3.2µM	i	i[10 µM]	i
Cc1n[nH]c(C)c1C(=O)CC1(O)C(=O)N(CCc2ccccc2)c2ccc(Br)cc21 (centres undefined)	i	i	?	i	i[10 µM]	i
SMILES	HPGD inh	HttQ103 aggreg	ALDH1A1 inh	CBFb RUNX1 block	HTT ATP protect	PNC assembly inh
CCN(CC)C(=O)CSc1nc(N)c2c3c(sc2n1)CC(C)CC3 (centres undefined)	14µM	i	i	i	i	i
CCN1C=C(Cc2cccs2)C2=C(C1)C(c1cccs1)C(C#N)=C(N)O2 (centres undefined)	i	i	20µM	?	i	i
O=C1CC(c2ccco2)CC2=C1C=Nc1ccccc1N2 (centres undefined)	i	i	2µM	i	?	?
COc1cc2c(cc1OC)C(c1ccccc1)CN(C)CC2 (centres undefined)	i	i	i	i	i	nt
Cc1nnc(SCc2ccc(Cl)cc2Cl)[nH]c1=O	16µM	i	i	i	i	?
O=C(Nc1cc(S(=O)(=O)N2CCOCC2)ccc1N1CCCC1)c1ccc2c(c1)S(=O)(=O)c1ccccc1C2=O	nt	i	2.24µM	i	i	nt
Cc1c(NC(=O)CN2C(=O)NC3(CCC(C)CC3)C2=O)c(=O)n(-c2ccccc2)n1C (centres undefined)	nt	i	i	i	i	nt
COc1ccc(-c2nc(N)c3ncn([C@H]4O[C@@H](CO)[C@@H](O)[C@@H]4O)c3n2)cc1	i	nt	i[13.5 µM]	nt	i[10 µM]	nt
CCOC(=O)c1nn(-c2cccc(Cl)c2)c(C)c1C(C)=O	i	i	?	i	i	i
FC(F)Oc1ccc(NC(=S)NCc2ccccc2)cc1Cl	14.1µM	?	?	i	i	i
CC1CCCN(S(=O)(=O)c2ccc(NC(=O)c3cccc(-n4cnnn4)c3)cc2)C1 (centres undefined)	28.2µM	i	?	i	i[10 µM]	i
CCn1c(N)c(C(=O)NCc2ccco2)sc1=S	22.4µM	i	14.1µM	i	i	?
N#Cc1ccc(CS(=O)(=O)c2nnnn2C2CCCCC2)cc1	i	nt	i	i	i	nt
CN1/C(=C\C(=O)c2cccc(S(=O)(=O)N3CCCCC3)c2)C(C)(C)c2ccccc21	i	?	?	i	nt	-88
CC[C@H](C)[C@H](NC(=O)[C@H](CCCNC(=N)N)NC(=O)[C@@H](NC(=O)[C@H](CCCNC(=N)N)NC(=O)[C@H](CCCCN)NC(=O)[C@H](CCCNC(=N)N)NC(=O)[C@@H](NC(=O)[C@H](CC(N)=O)NC(=O)[C@@H](N)CS)[C@@H](C)O)[C@@H](C)CC)C(=O)N[C@@H](CCC(N)=O)C(=O)N[C@@H](CCCNC(=N)N)C(=O)NCC(=O)N1CCC[C@H]1C(=O)NCC(=O)N[C@@H](CCCNC(=N)N)C(=O)N[C@@H](C)C(=O)N[C@@H](Cc1ccccc1)C(=O)N[C@H](C(=O)N[C@H](C(=O)N[C@H](C(=O)NCC(=O)N[C@@H](CCCCN)C(=O)O)[C@@H](C)CC)[C@@H](C)O)C(C)C	nt	nt	nt	i	nt	nt
Cc1ccc(-n2nnnc2SCn2nnc3ccccc3c2=O)c(C)c1	i	8.91µM	i	i	i	i
O=c1cc(C(Cl)(Cl)Cl)oc2c1ccc1ccccc12	i	7.1µM	i	i	i	?
N#Cc1ccc(CS(=O)(=O)c2nnnn2-c2ccccc2)cc1	i	nt	0.794µM	i	?	nt
O=Cc1[nH]c2ccccc2c1N(C(=O)CCl)c1ccc([N+](=O)[O-])cc1	nt	i[9.22 µM]	7.9µM	i	i[10 µM]	nt
O=S(=O)(c1ccc2c(c1)C(=NO)c1cc(S(=O)(=O)N3CCCCC3)ccc1-2)N1CCCCC1	?	?	?	i	i[10 µM]	i
CC(=O)OC[C@@H]1O[C@H](CCO/N=C(\C)CCC(=O)OC[C@@H]2O[C@H](C#Cc3ccccc3)C=C[C@@H]2Oc2ccc(C)cc2)C=C[C@@H]1OC(C)=O	nt	nt	i[13.5 µM]	i[13.1 µM]	i[10 µM]	nt
